Data as given in PubChem BioAssay AID1304 (The Scripps Research Institute Molecular Screening Center, 2008).
Hit rate of the full screen: of about 220,000 compounds, about 800 (0.36%) were called active. Rule as the data show it: active = activation above about 33% (passing the limit was not always enough); inactive = the rest. This excerpt belongs to a sample that is enriched for actives.

What follows are molecules tested against Neuropeptide Y receptor type 1 (Homo sapiens) (UniProt P25929) (assay: NPY-Y1 receptor potentiators or agonists, primary screen, cell-based (AID 1304;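 also: cells stimulated with NPY at EC10 then isoproterenol at EC100; 0% = low agonist plus stimulus and 100% = saturating agonist plus stimulus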)). Details: NPY-Y1 expressing cells, potentiator/agonist activation; at 3.6 µM; active compounds read high.
Sequence of Neuropeptide Y receptor type 1 (Homo sapiens) (P25929 whole entry, looked up): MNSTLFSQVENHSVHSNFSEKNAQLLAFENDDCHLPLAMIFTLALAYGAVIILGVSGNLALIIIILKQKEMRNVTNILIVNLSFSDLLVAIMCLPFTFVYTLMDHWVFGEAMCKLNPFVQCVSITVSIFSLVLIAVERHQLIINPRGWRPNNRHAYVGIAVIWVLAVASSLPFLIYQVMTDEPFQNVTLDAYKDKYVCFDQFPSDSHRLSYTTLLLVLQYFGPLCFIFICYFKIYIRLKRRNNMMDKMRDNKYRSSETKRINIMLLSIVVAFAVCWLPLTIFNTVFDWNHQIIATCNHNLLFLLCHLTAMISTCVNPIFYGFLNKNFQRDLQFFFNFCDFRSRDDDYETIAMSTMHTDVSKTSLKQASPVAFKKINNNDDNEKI

activation, inactive:
CSc1nc(-c2ccco2)nn1C(=O)CCc1ccccc1 -13.4%
Nc1nc(SCC(=O)NNc2c(Cl)cc(Cl)cc2Cl)n[nH]1 3.91%
Cc1ccc(NC(=O)CCOc2ccccc2)cc1S(=O)(=O)Nc1ccccc1Cl 21.9%
CC(=O)Nc1ccc(OC(=O)COc2ccc(Br)cc2)cc1 -18.4%
O=C(N/N=C/c1ccc([N+](=O)[O-])o1)c1cccc(S(=O)(=O)N2CCOCC2)c1 -11.9%
CCOc1ccc(C2NC(=S)NC3=C2CCc2ccccc23)cc1 (stereo not drawn) 10.5%
C[C@@H]1NC(=O)c2cc([N+](=O)[O-])cc(F)c2NCCC[C@@H](C(N)=O)NC(=O)[C@H](CC(N)=O)NC1=O 3.2%
O=S1(=O)C=C(SCCN2CCCC2)c2ccccc21 19%
O=[N+]([O-])c1ccc(N2CCN(CC(O)COc3ccccc3)CC2)cc1 (stereo not drawn) 20.4%
O=C(NCCc1csc(-c2ccccc2)n1)c1ccccc1F -10.8%
COc1ccc(C(=O)COC(=O)c2nn(C)c(=O)c3ccccc23)c(OC)c1 -10.6%
Cc1cccc(C)c1OCC(O)CN1CCCCC1 (stereo not drawn) 1.8%
S=C(NCc1ccc2c(c1)OCO2)NCc1ccco1 -4.25%
CS(=O)(=O)n1nc(-c2ccco2)nc1N -9.25%
Cc1ccccc1OCC(O)CN1CCN(c2ccccn2)CC1 (stereo not drawn) 29.6%
O=C(c1cc(-c2ccc(O)cc2)on1)N1CCCc2ccccc21 -13.9%
CC(=O)NC(=S)NNC(=O)c1ccc(Br)cc1 -6.38%
CCOc1ccc(/C=N/OCC(=O)NCc2cccs2)cc1 -0.95%
Cc1cc(C)c(NC(=O)c2oc3ccccc3c2COc2ccccc2)c(C)c1 -49.2%

activation, active:
Oc1ccc(/C=N/Nc2ccc(C(F)(F)F)cn2)cc1O 54.9%
O=C1/C(=C/c2coc3ccc(O)cc3c2=O)SC(=S)N1c1ccccc1 47%
O=C(c1cccs1)N1CCN(C(=O)N2CCOCC2)CC1 112%
OC(COc1cccc2ccccc12)CN1CCN(c2ccccn2)CC1 (stereo not drawn) 50.8%
